Sfp inh – inhibitors of Bacillus subtilis Sfp phosphopantetheinyl transferase | Q9F4F7 | Biochemical Sfp PPTase activity, qHTS | Potency, µM, actives largely listed as inhibitors | hit rate 3.5% among 310,000;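 also: the enzyme is Sfp with the accession as filed and its product quenches rhodamine fluorescence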
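With Hepes-Na pH 7.6 buffer containing 10 mM MgCl2, Sfp (15 nM) modified BHQ-2-YbbR (12.5 uM) using rhodamine-CoA (5 uM). Two reads 30 minutes apart at 525/598 nm yielded each well's rate.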
G9a inh – inhibitors of human histone lysine methyltransferase G9a | Q96KQ7 | G9a H3K9 monomethylation, AlphaScreen, 2 h | Potency, µM (series often up to 102 µM), most hits filed as inhibitors | hit rate 8.8% among 350,000; also: nearly all actives have a fitted effect of over 75% in size
Target sequence (Q96KQ7 913-1193 limits assumed): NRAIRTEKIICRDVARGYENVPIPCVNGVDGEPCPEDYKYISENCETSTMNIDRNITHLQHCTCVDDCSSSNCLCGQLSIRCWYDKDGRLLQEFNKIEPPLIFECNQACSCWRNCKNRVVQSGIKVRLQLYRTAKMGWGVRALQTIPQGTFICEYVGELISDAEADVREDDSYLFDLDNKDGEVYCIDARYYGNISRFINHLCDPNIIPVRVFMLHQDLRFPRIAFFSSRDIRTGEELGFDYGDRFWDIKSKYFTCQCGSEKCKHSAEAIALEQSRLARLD
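G9a (20 nM) preincubated 15 min RT with compounds, then 500 nM biotinylated H3K9 peptide and 20 uM SAM added; 2 h RT reaction. Monomethyl-H3K9 product detected by AlphaScreen with anti-H3K9me1 antibody, streptavidin donor and anti-rabbit IgG acceptor beads.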
Glioma ERSR ind – induces the endoplasmic reticulum stress response in human glioma cells; AID 602332; U87-MG GRP78 promoter luciferase reporter, 16 h; hit rate 0.02% among 420,000; Potency, µM, actives largely listed as activators; also: series mostly up to about 76 µM; nearly all actives have a fitted effect of over 35% in size
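ERSR induction read as luciferase luminescence (Bright-Glo, 10 min at room temperature) in stably transfected human U87-MG glioma cells exposed to compounds for 16 h, using GRP78 as sensor.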
VDR inh – blocks the human vitamin D receptor. P11473. VDR-SRC2-3 peptide fluorescence polarization, 2 h. Potency, µM, most hits filed as inhibitors. hit rate 0.93% among 400,000. AID 504847
Target sequence (P11473 whole entry, looked up): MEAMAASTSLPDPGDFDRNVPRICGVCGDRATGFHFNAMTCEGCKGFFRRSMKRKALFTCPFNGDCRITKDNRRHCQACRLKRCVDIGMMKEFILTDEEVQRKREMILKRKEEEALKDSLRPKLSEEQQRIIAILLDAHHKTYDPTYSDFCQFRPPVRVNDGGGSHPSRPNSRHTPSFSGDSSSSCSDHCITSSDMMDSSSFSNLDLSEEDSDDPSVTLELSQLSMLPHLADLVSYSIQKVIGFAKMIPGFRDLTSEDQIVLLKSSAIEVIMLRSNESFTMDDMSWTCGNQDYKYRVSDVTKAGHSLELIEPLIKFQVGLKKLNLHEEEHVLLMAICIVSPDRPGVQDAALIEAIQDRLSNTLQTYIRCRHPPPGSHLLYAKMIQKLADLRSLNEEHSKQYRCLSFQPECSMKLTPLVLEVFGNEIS
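After 23 nl compound addition and a short centrifugation, plates sat for 2 hours at ambient temperature; polarization of fluorescence then indicated loss of VDR binding to peptide SRC2-3.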
ALOX12 inh – ALOX12 (human) lipoxygenase inhibition | P18054 | purified 12hLO, xylenol orange hydroperoxide absorbance | Potency, µM (highest dose often 108 µM), most hits filed as inhibitors | hit rate 1.1% among 580,000 | AID 1671190
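Purified human 12hLO (150 nM final) in 25 mM Hepes, 0.01% Triton X-100, pH 7.0 was preincubated 15 min at room temperature with compound. Then 40 uM arachidonic acid was added, 30 min. Hydroperoxide was read by Fe-XO absorbance ratio 573/405 nm.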
Of the large screens only hits and unclear results are named; the others gave an inactive call; ! = not active in a repeat. The full list was thinned out, with hits kept by preference. Calls follow the shape of the dose curve; as a rule, active = well fitted curve in the direction sought with a large enough effect; inconclusive = small, poorly fitted or top-dose-only effect, or another doubt; inactive = no such curve, though single readings can be large; an effect the other way counts as inactive or inconclusive.

COc1ccc(CC(=O)NCc2nnc(SCCOc3ccccc3)n2C)cc1	none
CC(C)c1ccc(C2(C)NC(=O)N(C(C)C(=O)Nc3ccc(N4CCOCC4)cc3)C2=O)cc1 (stereo not drawn)	G9a inh 56.2µM (no result: Sfp inh)
O=c1[nH]c(=O)n(CC2CCCO2)c2nccc(-c3cccc4ccccc34)c12 (stereo not drawn)	none (no result: Sfp inh, G9a inh, Glioma ERSR ind, VDR inh)
Nc1ccccc1C(=O)NCCCNC(=O)c1cnccn1	none (no result: Sfp inh, G9a inh, Glioma ERSR ind, VDR inh)
O=C(Nc1nnc(SCCC2OCCO2)s1)C1CC(=O)N(c2ccc(F)cc2)C1 (stereo not drawn)	G9a inh 39.8µM, VDR inh inconclusive, ALOX12 inh inconclusive
COc1ccc(C2c3cc4c(cc3OC(N3CCOCC3)C2C)OCO4)c(OC)c1 (stereo not drawn)	none (no result: Sfp inh, G9a inh)
N#Cc1nc(Cc2cccc3ccccc23)oc1NCc1ccco1	Sfp inh inconclusive, G9a inh 39.8µM
CCN(CC)CCOC(=O)c1ccc(N/C=C(/C#N)c2nc(-c3cccc(OC)c3)cs2)cc1	Sfp inh inconclusive, G9a inh 28µM
COC(=O)/C=c1/s/c(=C(/C#N)C(=O)N2CCOCC2)n(-c2ccccc2)c1=O	G9a inh inconclusive
CC(C)c1noc(-c2cccn3c(CNC(=O)c4ccc(F)cc4Cl)nnc23)n1	none (no result: Sfp inh, G9a inh, Glioma ERSR ind, VDR inh)
CC1CCc2c(sc3nc(C4CC4)nc(N4CCN(C(=O)c5ccco5)CC4)c23)C1 (stereo not drawn)	ALOX12 inh inconclusive (no result: Sfp inh, G9a inh)
Cc1ccc(S(=O)(=O)CCSc2cccc(C(=O)Nc3ccccc3C(=O)O)c2)cc1	G9a inh inconclusive, VDR inh 79µM
O=C(O)c1ccccc1NCCO	G9a inh 50µM
N#CCCN1CCN(C(=S)c2ccc(-c3cc(Cl)ccc3Cl)o2)CC1	G9a inh 18µM
Cn1c(O)c(N=Nc2ccc(F)cc2)c2ccccc21	G9a inh 25µM, ALOX12 inh 18µM
CN(C)c1ccc(CN(C(=O)COc2ccc(Br)cc2)C2CCS(=O)(=O)C2)cc1 (stereo not drawn)	G9a inh 50µM
COc1cc(-c2cc(C(=O)NCc3ccco3)c3ccccc3n2)cc(OC)c1OC	G9a inh 50µM, ALOX12 inh inconclusive
O=C(c1ccco1)N1CCN(c2ncnc3sc4c(c23)CCC4)CC1	Sfp inh 79µM, G9a inh inconclusive, ALOX12 inh inconclusive
COC(=O)C1=C(C)NC(C)=C(C(=O)OCCN(C)Cc2ccccc2)C1c1cccc([N+](=O)[O-])c1 (stereo not drawn)	G9a inh 30µM, VDR inh inconclusive
O=C1CN(/N=C/c2ccc(-c3ccc([N+](=O)[O-])cc3)o2)C(=O)N1	Sfp inh 89µM!, ALOX12 inh inconclusive
COc1ccc(CCNC(=O)CSc2ccc(-c3ccco3)nn2)cc1	none
Cc1cc(C)c(NC(=O)/C(=C/c2ccco2)c2ccccc2)c(C)c1	Sfp inh 35µM, G9a inh 45µM, ALOX12 inh inconclusive
Cc1cccc(-c2ccccc2N)c1	none (no result: Sfp inh, G9a inh, Glioma ERSR ind, VDR inh)
COc1cccc(NC(=O)CN2C(=O)NC3(CCCc4ccccc43)C2=O)c1 (stereo not drawn)	G9a inh 10µM, ALOX12 inh inconclusive (no result: Sfp inh)
CCc1cccc(CC)c1NC(=O)CCc1ncc(-c2ccccc2)o1	none (no result: Sfp inh, G9a inh, Glioma ERSR ind, VDR inh)
COc1cc(C(=O)Nc2ccc3oc(-c4ccccc4F)cc(=O)c3c2)cc(OC)c1OC	none (no result: Sfp inh, G9a inh, Glioma ERSR ind, VDR inh)
COc1ccc(C(CNC(=O)c2ccc(Br)o2)N2CCCCCC2)cc1 (stereo not drawn)	none (no result: Sfp inh, G9a inh, Glioma ERSR ind, VDR inh)
O=C1N(c2ccccc2)c2ccccc2C1(Cc1ccncc1)Cc1ccncc1	G9a inh 13µM!, ALOX12 inh 24µM!
c1ccc(N2CCN(CCCOc3ccc4c(c3)OCO4)CC2)cc1	G9a inh 20µM
CCc1ccc(S(=O)(=O)/N=C2\C=CC(=O)c3ccccc32)cc1	G9a inh 14µM (no result: Glioma ERSR ind, VDR inh, ALOX12 inh)
Cc1cccc(-n2nnnc2C2(NC3CCCCC3)CCCC2)c1	none (no result: Sfp inh, G9a inh, Glioma ERSR ind, VDR inh)
O=C(CN(Cc1ccccc1)C(=O)CSc1nnc(COc2ccccc2)o1)NC1CCCC1	Sfp inh 79µM, G9a inh 10µM
COc1ccc(OCCC(=O)NCCN2CCOCC2)cc1	G9a inh 56µM
Cc1cccn2c(=O)c3cc(C(=O)NCc4ccco4)c(=N)n(CCc4ccccc4)c3nc12	Sfp inh 89µM
CCc1cc(C(=O)OC)c(NC(=O)c2c(CC)noc2C)s1	none (no result: Sfp inh, G9a inh, Glioma ERSR ind, VDR inh)
CCCc1ccc(-c2csc(NC(=O)c3cnc4c(c3)c(=O)n(C)c(=O)n4C)n2)cc1	none (no result: Sfp inh, G9a inh, Glioma ERSR ind, VDR inh)
CCOC(=O)c1ccc(N2CSC3=C(C#N)C(c4ccc(OC)cc4OC)CC(=O)N3C2)cc1 (stereo not drawn)	Sfp inh 20µM, G9a inh 13µM, ALOX12 inh inconclusive
CC(NS(=O)(=O)c1ccc2c(c1)C(=O)c1cc(S(=O)(=O)NC(C)C(=O)O)ccc1-2)C(=O)O (stereo not drawn)	G9a inh 28µM
CCOC(=O)N1CCN(S(=O)(=O)c2ccc(C(=O)N(CCN(CC)CC)c3nc4ccc(C)cc4s3)cc2)CC1	G9a inh 50µM
O=[N+]([O-])c1cc(-c2ccc(/C=N\n3cnnc3)o2)cc([N+](=O)[O-])c1	Sfp inh inconclusive, G9a inh 45µM
CCN(CC)C(=O)CSc1nc(N)c(C(=O)Nc2ccc(OC)cc2)s1	none
Cc1cccc(N2C(=O)CC(N(O)c3ccccc3)C2=O)c1 (stereo not drawn)	G9a inh inconclusive
COCCN(C(=O)CSc1nn(-c2ccc(F)cc2)c(=S)s1)c1c(N)n(CC(C)C)c(=O)[nH]c1=O	G9a inh 8.9µM, ALOX12 inh inconclusive (no result: Sfp inh)
Cc1cccc(NC(=O)c2ccccc2NC(=O)C2CCCCC2)c1C	Sfp inh 28µM
CC(C)c1ccc(CNc2ccc(N3CCOCC3)c(C(=O)O)c2)cc1	none (no result: Sfp inh, G9a inh, Glioma ERSR ind, VDR inh)
Oc1c(C=C2N=c3ccccc3=N2)sc(=S)n1C1CCCC1	none
CCCNc1c(N)n(-c2ccccc2)c(=O)[nH]c1=O	G9a inh 35µM
Brc1cccc(OCCOCCn2ccnc2)c1	Sfp inh inconclusive, ALOX12 inh inconclusive
Cc1cc(=O)n2[nH]c(=O)c(N=Nc3ccccc3)c2[nH]1	ALOX12 inh inconclusive
COCCN(C(=O)CSc1nnc(-c2ccc(F)cc2)n1N)c1c(N)n(CC(C)C)c(=O)[nH]c1=O	none (no result: Sfp inh, G9a inh, VDR inh)
C/C(CC(=O)Nc1cccc(Cl)c1Cl)=N\NC(=O)C(=O)N1CCCC1	G9a inh inconclusive
Fc1ccc(-n2nnc(-c3nccs3)n2)cc1	ALOX12 inh 11µM
FC(F)(F)c1cccc(NC(=S)NNC(=S)NCc2ccccc2)c1	Sfp inh 44.7µM, G9a inh inconclusive, VDR inh inconclusive, ALOX12 inh inconclusive
c1ccc(CN2CCN(Cc3c[nH]c4ccccc34)CC2)cc1	none
COc1ccc(CN2CCN(Cc3ccc4ccccc4c3)CC2)cc1OC	Sfp inh inconclusive, ALOX12 inh inconclusive
Clc1ccc(CN2CCSCC2)cc1Cl	G9a inh inconclusive, ALOX12 inh inconclusive
NC(=O)/C=C/C(=O)Nc1ccc(Cl)cc1	G9a inh 11µM
Cc1ccc(-c2cc3c(=O)n(CCNC(=O)c4cccc5[nH]ccc45)ccn3n2)cc1C	none (no result: Sfp inh, G9a inh, Glioma ERSR ind, VDR inh)
O=C(/C=C/c1ccccc1O)c1ccccc1	VDR inh 28µM (no result: Sfp inh, G9a inh)
Nc1cc(=O)[nH]c(=O)n1-c1ccc(Cl)cc1	none

Source: PubChem BioAssay
